# Most compounds without a hit are left out; they make up all but 3.7% or so of the library.
# BoNT-A LC inh2 – blocks Botulinum neurotoxin A light chain protease. multiplex microsphere protease substrate cleavage, flow cytometry. inhibition, % at 10 µM. 360,000 compounds, 0.17% hits; also: plate controls were buffer without enzyme for full effect and enzyme alone for no effect
# MazF activator – increases E. coli MazEF RNase cleavage of RNA; P0AE70; FAM/BHQ RNA-DNA oligo cleavage fluorescence, 5 h; activation, % at 20 µM; 350,000 compounds, 0.32% hits; AID 504720; in the data active = activation above about 50%
# Bead autofluor – compound fluorescence in toxin protease inhibitor counterscreen. 360,000 compounds, 3.1% hits. fluorescence intensity (concentration not given with the values). compound autofluorescence counterscreen, microsphere flow cytometry; hits give high values; in the data active = fluorescence intensity above about 16000; inconclusive = no clear call, values can overlap the other calls
# Anthrax LF prot – anthrax lethal factor protease inhibition. multiplex microsphere protease cleavage assay, LF. 360,000 compounds, 0.12% hits. inhibition, % at 10 µM. P15917; also: plate controls were buffer without enzyme for full effect and enzyme alone for no effect
# BoNT-F LC inh – inhibitors of Botulinum neurotoxin F light chain protease. AID 588497. inhibition, % at 10 µM. 360,000 compounds, 0.22% hits. Multiplex microsphere protease cleavage assay, flow cytometry; in the data active = inhibition above about 35%, passing the limit was not always enough; inconclusive = no clear call, values can overlap the other calls; also: plate controls were buffer without enzyme for full effect and enzyme alone for no effect
# An asterisk follows results filed as active; ? = inconclusive; / = no result given. Rule as the data show it, unless noted: active = inhibition above about 30%; inconclusive = no clear call, values can overlap the other calls; inactive = below that.
SMILES,BoNT-A LC inh2,MazF activator,Bead autofluor,Anthrax LF prot,BoNT-F LC inh
CCC(CO)[n+]1c(C)cc(/C=C2\Sc3ccccc3N2Cc2ccccc2)cc1C (configuration not stated),40*,22,10304,36*,4
Cc1cc(NC(=O)c2cc(C)on2)no1,0,-3,23413*,0,-3
Cc1ccc(S(=O)(=O)N(CC(=O)Nc2cccc([N+](=O)[O-])c2)C(=O)N2CCN(C)CC2)cc1,-45,2,16418*,-13,-76
O=C(COc1ccccc1)n1nc(-c2ccc(Cl)cc2)nc1NCc1ccco1,0,-8,21640*,-14,-3
COc1ccc(C(=O)NCC(=O)OCC(=O)NC2CCCCCC2)cc1OC,1,7,4721,3,7
CCN(CC)S(=O)(=O)c1ccc(-c2nnc(SCC(C)=O)o2)cc1,-1,9,16485*,1,-5
CC(C)NC(=O)N(C)C[C@H]1Oc2c(NC(=O)C3CC3)cccc2C(=O)N([C@H](C)CO)C[C@@H]1C,0,-2,4008,2,6
COc1ccc(N2CCN(C(=O)CSc3ncccc3-c3nc4ccccc4[nH]3)CC2)cc1,3,-3,20130*,5,-2
O=C(COc1cccc(C(F)(F)F)c1)NCCCN1CCCC1=O,?,-13,16354*,3,0
O=C(C1CCCO1)N1CCN(S(=O)(=O)c2ccccc2)CC1 (configuration not stated),-2,2,22925*,0,0
CC1CC(=O)Nc2ccccc2N1C(=O)CSc1ncnc2sccc12 (configuration not stated),0,3,3951,-8,-10
COc1ccc(C2CC(c3ccccc3)Nc3nc(N)nn32)cc1 (configuration not stated),-2,2,10689,-9,1
Cn1c(=O)cc(OCCCC(=O)Nc2ccccn2)c2ccccc21,1,4,22529*,-2,0
COc1ccc(CN(CC2CCCO2)S(=O)(=O)c2ccc(C(=O)O)cc2)cc1OC (configuration not stated),-1,3,23567*,0,-2
COc1ccc(CNC(=O)CCCn2c(SCC#N)nc3cc4c(cc3c2=O)OCO4)cc1,3,0,21923*,-1,0
O=C(c1ccc(S(=O)(=O)NCc2ccco2)cc1)N1CCCC1,1,4,3446,0,6
OC(c1ccc(-c2ccccc2)cc1)c1ncc(-c2ccc(F)cc2)[nH]1 (configuration not stated),-1,/,3074,-2,-9
C[C@@H]1Cc2[nH][nH]c(=O)c2[C@H](C)O1,0,/,6307,3,-2
Cc1oc(-c2cc(Cl)cc(Cl)c2)cc1C(=O)NCCc1ccccc1,-1,-8,1974,-3,-1
O=C(c1cccn2c(=O)c3ccccc3nc12)N1CCC2(CC1)OCCO2,-1,-3,22328*,-1,-1
Cc1ccc(C(=O)Nc2ccc3c(c2)nc2n3CCSC2)cc1,2,-5,23988*,5,4
CCOC(=O)CSc1nnc(CNC(=O)c2ccc(OC)cc2OC)n1-c1ccc(OC)cc1,-1,2,21152*,1,0
CSc1ccccc1C(=O)Nc1cc(C)cc(C)c1,0,7,2436,0,12
CC1=CN2C(=N)/C(=C/c3ccc([N+](=O)[O-])o3)C(=O)N=C2S1,1,116*,3294,0,-5
N#C/C(=C\c1cn(-c2ccccc2)nc1-c1cc2ccccc2o1)c1nc2ccccc2[nH]1,1,741*,2246,-3,-7
SMILES,BoNT-A LC inh2,MazF activator,Bead autofluor,Anthrax LF prot,BoNT-F LC inh
COc1ccc(C(O)c2ncc(-c3ccccc3)[nH]2)cc1F (configuration not stated),0,/,2772,-1,-5
Nc1cc(=O)[nH]c(SCC(=O)N2CCc3ccccc3C2)n1,0,-1,20269*,0,1
CCC(Sc1nc2cc(OC)c(OC)cc2c(=O)n1Cc1ccco1)C(=O)NCCOC (configuration not stated),-2,0,9697,-16,-19
COC(=O)Cn1c(=NC(=O)c2cc(-c3cccs3)nc3ccccc23)sc2cc(S(N)(=O)=O)ccc21,38*,-22,2153,9,0
CCCCCCSc1cc(-c2nc3cc(C)ccn3c2NC2CCCCC2)ccc1OC,0,-45,15927,-7,3
Cc1cnc(C)c(N2CCC(C(=O)NCc3cccs3)CC2)n1,0,7,3253,-1,-4
CCCN1CCN(C(=O)Nc2cccc(C(F)(F)F)c2)CC1,-1,13,1894,1,-1

# High-throughput results as filed in PubChem.
